Data published in PubChem BioAssay AID796 (Columbia University Molecular Screening Center, 2007).
Hit rate of the full screen: of about 94,000 compounds, about 410 (0.44%) were called active. What follows is part of a selection rich in actives, with near analogues and random picks from the rest. Values without a mark were called inactive.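 The calls were made as follows: active = inhibition above about 30% together with a positive call from visual inspection of the well image (limit read from the data); inconclusive = inhibition above a set limit but visual check negative; inactive = inhibition not above a set limit, visual check negative.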

Assay: inhibitors of IL-1B driven NFkB p65 nuclear import, primary screen, imaging, HUVEC, IL-1B stimulus, high-content imaging (AID 796);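 also: nuclear over cytoplasmic p65 intensity ratio measured by imaging; 0% = IL-1B stimulated DMSO wells and 100% = unstimulated DMSO wells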
Settings: HUVEC IL-1B NFkB p65 nuclear translocation imaging; at 2 µM; hits give high values

First: Cc1noc(C)c1CSCC(=O)Nc1nc2ccc(Oc3ccccc3)cc2s1
Second: COc1ccccc1OCc1nc2ccccc2s1
The inhibition of the first is lower: -3.4% for the first, 9.7% for the second.

Going from `Cc1ccc(-n2nc(N)c3c(=O)oc(N(C)C)nc32)cc1` to `Cc1ccc(S(=O)(=O)N(C)C2(C)CCS(=O)(=O)C2)cc1` (stereo unspecified), the inhibition falls from -5.7% to -19.1%.

First: O=C(COc1ccc(Cl)cc1)NCCC1=CCCCC1
Second: C=CCn1c(COc2ccccc2)nnc1SCC(=O)NCC(=O)OCC
The inhibition of the first is higher: 1.3% for the first, -6.1% for the second.

First: CN(NC(=O)c1ccccc1)c1nc2ccccc2nc1C(F)(F)F
Second: COc1ccc(C(=O)NN(C)c2nc(-c3ccccc3)cc(C)c2S(C)(=O)=O)cc1
The inhibition of the first is higher: 12.5% for the first, -10.1% for the second.

Going from `O=S(=O)(c1cnccc1N1CCN(/N=C/c2ccc(Br)cc2)CC1)N1CCCCC1` to `COc1ccc(C(=O)NC(=S)Nc2ccccc2N2CCN(S(C)(=O)=O)CC2)cc1OC`, the inhibition rises from -15.8% to -15.4%.

First: COc1cc(OC)cc(C(=O)NC2CCN(C(=O)N3c4ccccc4Sc4ccccc43)CC2)c1
Second: O=C(Nc1ccccc1-c1nnn(CC(=O)N2CCCc3ccccc32)n1)c1cccc(Cl)c1
The inhibition of the first is lower: -1.1% for the first, 9.4% for the second.

First: Cc1ccccc1N1CCN(CCCOc2ccc3c(C)cc(=O)oc3c2)CC1
Second: C=CCn1c(COc2ccccc2C)nnc1SCC(=O)O
The inhibition of the first is higher: -2.5% for the first, -19.2% for the second.

First: Cn1c(C(=O)OC(C(=O)NC2CCCCC2)c2ccccn2)cc2sccc21 (stereo unspecified)
Second: CCC(C)NC(=O)C1CCCN(C(=O)NC2CCCCC2)C1 (stereo unspecified)
The inhibition of the first is higher: -1.9% for the first, -6.5% for the second.

Going from `COc1cccc(/C=N/NC(=O)c2cccc([N+](=O)[O-])c2)c1OS(=O)(=O)c1ccc(C)cc1` to `COc1ccc(C(=O)Oc2cc(/C=N/NS(=O)(=O)c3ccc(C)cc3)ccc2OC)cc1`, the inhibition falls from 1.2% to -13.4%.

Going from `CC(C)n1c(-c2cccs2)nc2ccccc21` to `Cn1cnc([N+](=O)[O-])c1Sc1ccccc1`, the inhibition rises from -4.4% to 7%.

Going from `COc1cc(C(=S)N2CCOCC2)cc(OC)c1OC(=O)c1cc([N+](=O)[O-])cc([N+](=O)[O-])c1` to `CCOC(=O)c1c(NC(C)=O)sc2c(O)c(Br)ccc12`, the inhibition falls from 2.4% to -8%.

First: OC(c1ccccc1)c1nccn1Cc1ccccc1 (stereo unspecified)
Second: Cc1ccc(NC(=S)Nc2ncccc2C)c(C)c1
The inhibition of the first is lower: -26.3% for the first, 8.4% for the second.

For `CSc1nc(N(C)NC(=O)c2cccc(C)c2)c2ccccc2n1`, the inhibition was 34.2% (active).
In the case of `C=CCn1c(COc2cccc3cccnc23)nnc1SCC(=O)OC`, the inhibition was 30.7% (active).
